Experimental data as given in PubChem BioAssay AID1159580 (chemical genetic matrix, 2015).
Screen size: about 5,500 compounds; about 2,000 (36%) were called active. About 18% were inconclusive and are not listed. Cut-off read from the data, not from the text of the source: active = normalized growth mostly below about 0.91 (no sharp cut-off); inconclusive = no clear call, values can overlap the other calls; inactive = mostly above about 0.92. The list shows a part of the results.

Experiment: chemical genetic growth profiling, strain panel (AID 1159580);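 note: tested at 20 µM; growth read once vehicle control cultures reached saturation at 30 °C; 1 = growth at the plate median or of vehicle wells; lower values mean less growth of the strain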
Settings: S. cerevisiae deletion strains, growth OD
[1] = locus YAL021C, strain ccr4, active compounds read low
[2] = locus YAL026C, strain drs2, active compounds read low
[3] = locus YAL030W, strain snc1, active compounds read low
[4] = locus YBL061C, strain skt5, active compounds read low
[5] = locus YBR009C, strain hhf1, active compounds read low
[6] = locus YBR023C, strain chs3, active compounds read low
[7] = locus YBR171W, strain sec66, active compounds read low
[8] = locus YBR231C, strain swc5, active compounds read low
[9] = locus YBR279W, strain paf1, active compounds read low
[10] = locus YCL011C, strain gbp2, active compounds read low
[11] = locus YCL016C, strain dcc1, active compounds read low
[12] = locus YCL069W, strain vba3, active compounds read low
[13] = locus YCR088W, strain abp1, active compounds read low
[14] = locus YDL005C, strain med2, active compounds read low
[15] = locus YDL040C, strain nat1, active compounds read low
[16] = locus YDR001C, strain nth1, active compounds read low
[17] = locus YDR069C, strain doa4, active compounds read low
[18] = locus YDR137W, strain rgp1, active compounds read low
[19] = locus YDR159W, strain sac3, active compounds read low
[20] = locus YDR297W, strain sur2, active compounds read low
[21] = locus YDR334W, strain swr1, active compounds read low
[22] = locus YDR335W, strain msn5, active compounds read low
[23] = locus YDR392W, strain spt3, active compounds read low
[24] = locus YEL003W, strain gim4, active compounds read low
[25] = locus YEL037C, strain rad23, active compounds read low
[26] = locus YEL061C, strain CIN8 (second series), active compounds read low
[27] = locus YER015W, strain faa2, active compounds read low
[28] = locus YER016W, strain bim1, active compounds read low
[29] = locus YER111C, strain swi4, active compounds read low
[30] = locus YER155C, strain BEM2 (second series), active compounds read low
[31] = locus YFR010W, strain ubp6, active compounds read low
[32] = locus YGL167C, strain pmr1, active compounds read low
[33] = locus YGL173C, strain kem1, active compounds read low
[34] = locus YGL227W, strain vid30, active compounds read low
[35] = locus YGL240W, strain doc1, active compounds read low
[36] = locus YGL253W, strain hxk2, active compounds read low
[37] = locus YHR013C, strain ard1, active compounds read low
[38] = locus YHR027C, strain rpn1, active compounds read low
[39] = locus YHR142W, strain chs7, active compounds read low
[40] = locus YJL092W, strain hpr5, active compounds read low
[41] = locus YJL095W, strain BCK1 (second series), active compounds read low
[42] = locus YJL115W, strain asf1, active compounds read low
[43] = locus YJL129C, strain trk1, active compounds read low
[44] = locus YJL154C, strain vps35, active compounds read low
[45] = locus YJL164C, strain tpk1, active compounds read low
[46] = locus YJL166W, strain qcr8, active compounds read low
[47] = locus YKL160W, strain elf1, active compounds read low
[48] = locus YKR026C, strain gcn3, active compounds read low
[49] = locus YKR091W, strain srl3, active compounds read low
[50] = locus YLL001W, strain dnm1, active compounds read low
[51] = locus YLL026W, active compounds read low
[52] = locus YLL041C, strain sdh2, active compounds read low
[53] = locus YLR027C, strain aat2, active compounds read low
[54] = locus YLR221C, strain rsa3, active compounds read low
[55] = locus YLR258W, strain gsy2, active compounds read low
[56] = locus YLR262C, strain YPT6 (second series), active compounds read low
[57] = locus YLR320W, strain mms22, active compounds read low
[58] = locus YLR342W, strain FKS1, active compounds read low
[59] = locus YLR357W, strain rsc2, active compounds read low
[60] = locus YLR370C, strain arc18, active compounds read low
[61] = locus YLR384C, strain iki3, active compounds read low
[62] = locus YML120C, strain ndi1, active compounds read low
[63] = locus YMR058W, strain fet3, active compounds read low
[64] = locus YMR125W, strain sto1, active compounds read low
[65] = locus YMR129W, active compounds read low
[66] = locus YMR205C, strain PFK2, active compounds read low
[67] = locus YMR231W, strain pep5, active compounds read low
[68] = locus YNL071W, strain lat1, active compounds read low
[69] = locus YNL209W, strain ssb2, active compounds read low
[70] = locus YNL248C, strain rpa49, active compounds read low
[71] = locus YNL322C, strain KRE1 (second series), active compounds read low
[72] = locus YNR049C, strain mso1, active compounds read low
[73] = locus YOR001W, strain rrp6, active compounds read low
[74] = locus YOR070C, strain gyp1, active compounds read low
[75] = locus YOR080W, strain dia2, active compounds read low
[76] = locus YOR083W, strain WHI5, active compounds read low
[77] = locus YOR106W, strain vam3, active compounds read low
[78] = locus YOR265W, strain rbl2, active compounds read low
[79] = locus YOR270C, strain vph1, active compounds read low
[80] = locus YOR290C, strain snf2, active compounds read low
[81] = locus YPL051W, strain arl3, active compounds read low
[82] = locus YPL078C, strain atp4, active compounds read low
[83] = locus YPL106C, strain sse1, active compounds read low
[84] = locus YPL240C, strain hsp82, active compounds read low

Measured: normalized growth

Cc1nc(N=Nc2ccc(C(=O)O)cc2)c(COP(=O)(O)O)c(C=O)c1O
inactive: locus YAL040C, strain CLN3, active compounds read low 0.978 | locus YCL061C, strain MRC1 (second series), active compounds read low 1.01 | locus YDR150W, strain NUM1, active compounds read low 1.02 | locus YDR363W, strain ESC2, active compounds read low 1 | locus YER002W, strain NOP16, active compounds read low 1.02 | locus YMR263W, strain SAP30, active compounds read low 1.01 | locus YMR307W, strain GAS1, active compounds read low 1.04 | locus YNL128W, strain TEP1, active compounds read low 0.99 | locus YNL175C, strain NOP13, active compounds read low 1.01 | locus YNL197C, strain WHI3, active compounds read low 1.01 | locus YNL224C, strain SQS1, active compounds read low 1.01 | locus YOR083W, strain WHI5 (second series), active compounds read low 1.03 | locus YPL055C, strain LGE1, active compounds read low 1.01 | locus YPL241C, strain CIN2, active compounds read low 1.01

COC(=O)C1=COC(OC2OC(CO)C(O)C(O)C2O)C2C(C)CC(=O)C12O (centres undefined)
inactive: [1] 0.942 | [2] 0.994 | [3] 0.975 | [4] 0.991 | [5] 0.944 | [6] 0.986 | [7] 0.983 | [8] 1.02 | [9] 0.995 | [10] 0.982 | [11] 0.978 | [12] 0.987 | [13] 1 | [14] 0.986 | [15] 0.994 | [16] 0.965 | [17] 0.985 | [18] 0.982 | [19] 1.03 | locus YDR195W, strain ref2 0.989 | [20] 0.993 | [21] 0.959 | [22] 0.994 | [23] 0.898 | [24] 0.989 | [25] 0.984 | [26] 0.984 | [27] 0.977 | [28] 0.985 | [29] 0.987 | [30] 1.01 | [31] 0.989 | [32] 0.966 | [33] 0.997 | [34] 0.991 | [35] 1.01 | [36] 1.01 | [37] 0.953 | [38] 0.967 | [39] 0.993 | [40] 0.983 | [41] 0.982 | [42] 0.972 | [43] 1 | [44] 0.978 | [45] 0.946 | [46] 0.975 | [47] 0.979 | [48] 0.986 | [49] 0.978 | [50] 1.01 | [51] 0.987 | [52] 0.98 | [53] 1.01 | [54] 1.03 | [55] 0.993 | [56] 0.984 | [57] 1.03 | [58] 0.999 | [59] 0.975 | [60] 1.01 | [61] 0.998 | [62] 0.955 | [63] 0.987 | [64] 0.937 | [65] 0.975 | [66] 0.945 | [67] 0.99 | [68] 0.974 | [69] 1 | [70] 1.03 | [71] 0.978 | [72] 0.971 | [73] 1.02 | [74] 0.996 | [75] 0.992 | [76] 0.98 | [77] 0.94 | [78] 0.999 | [79] 1.02 | [80] 0.927 | [81] 0.999 | [82] 0.954 | [83] 0.959 | [84] 0.986

COc1ccc(-c2cc(=O)c3c(O)cc(OC)c(OC)c3o2)c(OC)c1
active: [25] 1.1 [resistant]
inactive: [1] 0.977 | [2] 1.02 | [3] 1.02 | [4] 0.997 | [5] 0.964 | [6] 0.989 | [7] 1.04 | [8] 0.966 | [9] 1.01 | [10] 1.01 | [11] 1 | locus YCL061C, strain MRC1, active compounds read low 1.03 | [12] 1.04 | [13] 1.03 | [14] 1.02 | [15] 1.02 | [16] 1.04 | [17] 0.97 | [18] 0.943 | [19] 1.02 | locus YDR195W, strain ref2 1.07 | [20] 1.02 | [21] 1.05 | [22] 1.03 | [23] 0.846 | [24] 1.01 | [26] 1.04 | [27] 0.971 | [28] 1.02 | [29] 1.05 | [30] 0.956 | [31] 1 | [32] 0.998 | [33] 1.02 | [34] 1.04 | [35] 1.04 | [36] 1.01 | [37] 0.975 | [38] 0.985 | locus YHR030C, strain SLT2, active compounds read low 1.04 | locus YHR079C, strain IRE1, active compounds read low 1.03 | [39] 1 | [40] 1.04 | [41] 1.01 | locus YJL095W, strain BCK1, active compounds read low 0.967 | [42] 1.05 | [43] 1.02 | [44] 1.04 | [45] 0.95 | [46] 1 | locus YJL187C, strain SWE1, active compounds read low 1.02 | locus YJR066W, strain TOR1, active compounds read low 0.973 | [47] 0.993 | [48] 1.05 | [49] 1.03 | [50] 1.01 | [51] 1.02 | [52] 1.02 | [53] 0.996 | locus YLR113W, strain HOG1, active compounds read low 0.932 | [54] 0.966 | [55] 1.01 | [56] 0.907 | [57] 0.966 | [58] 0.997 | [59] 0.994 | [60] 1.03 | [61] 1.02 | [62] 1.02 | [63] 0.917 | [64] 1.05 | [65] 1.03 | [66] 1.01 | [67] 1.03 | [68] 1.02 | locus YNL183C, strain NPR1, active compounds read low 0.893 | [69] 0.937 | [70] 1.05 | [71] 1.04 | [72] 1.03 | [73] 1.01 | [74] 0.997 | [75] 1.04 | [76] 0.962 | [77] 0.944 | locus YOR231W, strain MKK1, active compounds read low 1.03 | [78] 1.01 | [79] 1.03 | [80] 0.961 | [81] 0.916 | [82] 1.03 | [83] 0.983 | [84] 1.02 | locus YPL256C, strain CLN2, active compounds read low 1.01
